Molecules are shown by their SMILES. Records with an inconclusive call do not appear. Where a call stands in place of a potency, no number is given. A number with no mark means an inactive call. Active and inactive are the calls of the source. The call rests on the fitted dose curve; in most records, active means well fitted activation curve with a large enough effect; inconclusive means small, poorly fitted or top-dose-only effect; inactive means flat fitted curve, though single readings scatter.

The assay is described as follows: Primary redox qHTS assay for identification of artifact compounds. (AID 1845223). As to conditions: Amplex Red/HRP redox cycling with DTT, fluorescence; series mostly up to 53.8 µM. In outline: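 Redox-cycling detection via DTT (250 uM final) oxidation coupled to Amplex Red (25 uM)/HRP (250 mU/mL) in HBSS. 15 min preincubation plus 30 min after DTT, room temperature. Ex/Em 525/598 nm; 4-parameter Hill fit against DMSO and 10 uM DA3003.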
Turning to `N#Cc1ccc(-c2ccc(S(=O)(=O)Nc3cccc(N)n3)cc2)cc1`, the Potency result is “inactive”.
The same measure, in the same setting: the result for `COc1ccc(N2CCN(C(=O)c3cc4c(s3)-c3ccccc3S(=O)(=O)C4)CC2)cc1` reads “inactive”.
Regarding `Clc1ncoc1-c1c[nH]c2ccccc12`, the Potency entry was “inactive”.
For the molecule `CC(=O)OC1CC(C)(C(=O)O)CC2C3=CC(=O)C4C5(C)CCC(OC6OC(C(=O)O)C(O)C(O)C6OC6OC(C(=O)O)C(O)C(O)C6O)C(C)(C)C5CCC4(C)C3(C)CCC12C` (stereo not given), the redox activity (% of DA3003) is 5.43% [at 11.5 µM].
On to `NS(=O)(=O)Nc1ncnc(OCCOc2ncc(Br)cn2)c1-c1ccc(Br)cc1`, for which the Potency entry was “inactive”.
Consider `CCCC(Nc1nc(-c2ccc(NC(=O)NCC)c(OC)c2)ncc1C)c1cccnc1` (stereo not given), for which the Potency result is “inactive”.
For the molecule `NC(N)=NC(=O)c1cnn(-c2cccc3ncccc23)c1C1CC1`, the Potency entry is “inactive”.
Turning to `Cc1cc(C(=O)Cn2cc(C#N)ccc2=O)c(C)n1Cc1ccccc1`, the Potency result is “inactive”.
As for `CC(=O)C1=CCC2C3CC=C4CC(O)CC(O)C4(C)C3C(O)CC12C` (stereo not given), the Potency result is “inactive”.
As to `Cc1cc(CS(=O)(=O)c2ccccc2)cc(OCc2ccc(CN3CCCC3CO)cc2)c1` (stereo not given), the Potency entry is “inactive”.
With `CC(O)(C(=O)C1CC1(CO)COC1OC(CO)C(O)C(O)C1O)C1C(O)CC2C3CC=C4CC(O)CC(O)C4(C)C3C(O)CC21C` (stereo not given), the Potency entry is “inactive”.
For `CC(C)(C[C@@](O)(Cc1cc2ccncc2[nH]1)C(F)(F)F)c1cc(F)ccc1O`, the Potency entry is “inactive”.
Consider `CCCCC1CCC(c2nc(-c3ccncc3)no2)CC1` (stereo not given), for which the Potency entry was “inactive”.
The same measure, in the same setting: the same measure for `COc1cc(NC(=O)c2cccc(-n3cc(NC(=O)Nc4cccc(C)c4)cn3)c2)cc(OC)c1OC`: “inactive”.
Take `Cn1cc(-c2cnn3c(N)c(Br)c([C@@H]4CCCNC4)nc23)cn1`: the Potency result was “inactive”.

These data come from PubChem BioAssay (NCATS).
